PERK inh = blocks human PERK kinase; Q9NZJ5; 0.17% of 220,000 active; CHO PERK-DD fusion, SEAP luminescence translation reporter; inhibition, % at 5.6 µM;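 active means inhibition above the mean inhibition of all tested compounds plus 3 SD, set separately per screening campaign, cut at about 2.9% in these data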;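 further: PERK kinase domain activated by AP20187 dimerizer at 100 nM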
eIF4E-4G inh = blocks eIF4E binding to eIF4G. TR-FRET eIF4E-eIF4GI(517-606) binding, 2 h. AID 782. P63073+Q04637. inhibition, % at 21.7 µM. 0.37% of 220,000 active;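 active means inhibition above about 30%, limit read from the data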
eIF4H inh = inhibitors of RNA binding by human eIF4H; AID 2012; eIF4H fluorescence polarization binding assay; Q15056; inhibition, % at 35 µM; 0.94% of 290,000 active;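 further: calls also rest on retests at 20 µM and on dose response follow-up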
MLLE-PAM2 inh = inhibitors of microRNA-mediated deadenylation, human PABP1 MLLE binding; GST-MLLE / FITC-PAM2 fluorescence polarization; inhibition, % at 20 µM; 0.36% of 360,000 active; AID 588489; in the data active means inhibition above about 35%, passing the limit was not always enough
Target sequence (P11940 whole entry, looked up): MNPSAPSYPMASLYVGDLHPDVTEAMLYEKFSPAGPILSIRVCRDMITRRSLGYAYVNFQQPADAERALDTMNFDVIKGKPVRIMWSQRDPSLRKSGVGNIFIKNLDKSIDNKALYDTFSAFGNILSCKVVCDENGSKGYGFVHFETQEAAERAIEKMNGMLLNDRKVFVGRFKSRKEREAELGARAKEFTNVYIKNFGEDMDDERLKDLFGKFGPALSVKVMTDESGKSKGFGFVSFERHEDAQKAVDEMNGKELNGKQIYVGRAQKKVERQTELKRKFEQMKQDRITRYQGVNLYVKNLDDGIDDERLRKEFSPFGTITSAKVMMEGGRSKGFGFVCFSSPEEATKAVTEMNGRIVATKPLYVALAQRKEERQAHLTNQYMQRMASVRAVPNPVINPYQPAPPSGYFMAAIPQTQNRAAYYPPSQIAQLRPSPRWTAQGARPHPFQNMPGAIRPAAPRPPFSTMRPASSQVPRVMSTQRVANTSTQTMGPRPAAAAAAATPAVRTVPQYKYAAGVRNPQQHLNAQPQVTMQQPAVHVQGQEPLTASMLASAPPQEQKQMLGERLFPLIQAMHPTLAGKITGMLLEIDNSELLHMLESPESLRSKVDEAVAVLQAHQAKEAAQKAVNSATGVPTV
PABP polyA inh = PABP-poly(A) binding inhibition | AID 2014 | PABP-poly(A) RNA binding, fluorescence polarization | 1% of 290,000 active | calls only at 35 µM;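 further: calls also rest on retests at 20 µM and on dose response follow-up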
Hits are given with their value; [ ] = remark or other dose. Rows were chosen to be rich in hits. Some 1.6% of all compounds tested hit in one or more screens of this group. Unless noted, how the calls were made is not given here.

How did COc1cccc(/C=C2\SC(=S)N(CCCC(=O)NC3=NCCS3)C2=O)c1 do in these assays?
eIF4H inh: inactive; MLLE-PAM2 inh: inactive; PABP polyA inh: active

What do the screens show for `CCC(COC)NC(=O)c1ccc(OC)c(OC2CCN(C(C)=O)CC2)c1` (centres undefined)?
eIF4H inh: inactive; MLLE-PAM2 inh: inactive; PABP polyA inh: inactive

How did CNC(=O)COc1ccc(S(=O)(=O)Nc2ccc(OC)cc2)cc1 do in these assays?
PERK inh: 3.6; eIF4E-4G inh: inactive; eIF4H inh: inactive; MLLE-PAM2 inh: inactive; PABP polyA inh: inactive

How did O=C(OCCN1C(=O)c2cccc3c(N4CCOCC4)ccc(c23)C1=O)c1cc(Cl)cc(Cl)c1 do in these assays?
PERK inh: inactive; eIF4E-4G inh: 33[fluorescence artefact?]; eIF4H inh: inconclusive; PABP polyA inh: inactive

How did CN(Cc1cnc2nc(N)nc(N)c2n1)c1ccc(C(=O)NC(CCC(=O)O)C(=O)O)cc1 (centres undefined) do in these assays?
MLLE-PAM2 inh: 67.3

Results for CCN(c1ccccc1)S(=O)(=O)c1cc(C(=O)O)ccc1C ?
PERK inh: inactive; eIF4E-4G inh: inactive; eIF4H inh: 53.2; MLLE-PAM2 inh: inactive; PABP polyA inh: active

How did COc1ccc(CNC(=O)C2CCN(S(=O)(=O)N3CCCC3)CC2)c(OC)c1 do in these assays?
eIF4H inh: inactive; MLLE-PAM2 inh: inactive; PABP polyA inh: inactive

Results for COc1ccc(CNC(=O)COC(=O)c2cc(-c3ccco3)nc3ccccc23)cc1 ?
PERK inh: inactive; eIF4E-4G inh: inactive; eIF4H inh: 90; PABP polyA inh: inactive

Results for COc1cc2c(C#N)c(N3CCc4ccccc4C3)nc(N)c2c(N)n1 ?
PERK inh: inactive; eIF4H inh: 122; MLLE-PAM2 inh: inactive; PABP polyA inh: active

How did O/N=C/c1ccc2cccc(O)c2n1 do in these assays?
PERK inh: 3.7; eIF4E-4G inh: inactive; eIF4H inh: inactive; MLLE-PAM2 inh: inactive; PABP polyA inh: inactive

What do the screens show for `Cc1cc(C)n(CC(=O)NNC(=O)CCCOc2ccc(Cl)cc2C)n1`?
eIF4H inh: inactive; MLLE-PAM2 inh: inactive; PABP polyA inh: inactive

What do the screens show for `Cc1cc(C)nc(SCNC(=O)c2ccc(Cl)cc2)n1`?
PERK inh: inactive; eIF4E-4G inh: inactive; eIF4H inh: inactive; MLLE-PAM2 inh: 43.5; PABP polyA inh: inactive

What do the screens show for `CCn1c(SCC(=O)NCc2ccc3c(c2)OCO3)nnc1-c1cccs1`?
PERK inh: inactive; eIF4E-4G inh: 68; eIF4H inh: inactive; MLLE-PAM2 inh: inactive; PABP polyA inh: inactive

How did Cc1ccc(C)c(NC(=O)c2cc[n+](C)cc2)c1 do in these assays?
eIF4H inh: inactive; MLLE-PAM2 inh: inactive; PABP polyA inh: inactive

Results for O=C1NC(c2ccc(Br)cc2)Nc2sc3c(c21)CCC3 (centres undefined) ?
PERK inh: inactive; eIF4E-4G inh: inactive; eIF4H inh: 102.6; MLLE-PAM2 inh: inactive; PABP polyA inh: active

What do the screens show for `Nc1c(C(=O)c2ccc(Cl)cc2)oc2ccccc12`?
PERK inh: inactive; eIF4E-4G inh: inactive; eIF4H inh: active; MLLE-PAM2 inh: inactive; PABP polyA inh: active

What do the screens show for `Cc1ccc2nc(/C(C#N)=C/c3ccc(-c4ccccc4C(=O)O)o3)[nH]c2c1`?
eIF4H inh: inconclusive; MLLE-PAM2 inh: inactive; PABP polyA inh: inconclusive

Results for C/C(=N\NC(=O)Cc1c(C)[nH][nH]c1=O)c1ccc(Cl)c(Cl)c1 ?
PERK inh: inactive; eIF4E-4G inh: inactive; eIF4H inh: inactive; MLLE-PAM2 inh: inactive; PABP polyA inh: inactive

What do the screens show for `CCOc1cc(Br)ccc1S(=O)(=O)N1CCC(C(N)=O)CC1`?
PERK inh: inactive; eIF4E-4G inh: inactive; eIF4H inh: active; MLLE-PAM2 inh: inactive; PABP polyA inh: active

Results for CCCCOc1ccc(C(=S)N2CCC(C(N)=O)CC2)cc1 ?
PERK inh: inactive; eIF4E-4G inh: inactive; eIF4H inh: inactive; MLLE-PAM2 inh: inactive; PABP polyA inh: inactive

Results for O=c1oc(/C=C/c2ccco2)nc2sc3c(c12)CCC3 ?
PERK inh: inactive; eIF4E-4G inh: inactive; eIF4H inh: 73.4; MLLE-PAM2 inh: inactive; PABP polyA inh: active

Results for CCN(CC)S(=O)(=O)c1cccc(NC(=O)COC(=O)c2n[nH]c(=O)c3ccccc23)c1 ?
PERK inh: inactive; eIF4E-4G inh: inactive; eIF4H inh: inactive; MLLE-PAM2 inh: inactive; PABP polyA inh: active

Results for COc1cccc(C2C(C#N)=C(N)Oc3cc(C)n(Cc4ccco4)c(=O)c32)c1 (centres undefined) ?
PERK inh: inactive; eIF4E-4G inh: inactive; eIF4H inh: 51.2; MLLE-PAM2 inh: inactive; PABP polyA inh: active

What do the screens show for `Clc1ccc(-c2cn3cccnc3n2)cc1Cl`?
PERK inh: inactive; eIF4E-4G inh: inactive; eIF4H inh: 71; MLLE-PAM2 inh: inactive; PABP polyA inh: active

Results for O=C(NC12CC3CC(CC(C3)C1)C2)c1ccc(N2CCNCC2)c([N+](=O)[O-])c1 ?
PERK inh: inactive; eIF4E-4G inh: inactive; eIF4H inh: inactive; MLLE-PAM2 inh: inactive; PABP polyA inh: inactive

How did CC1(C(=O)NS(=O)(=O)c2ccc(Cl)cc2)CCN1C(=O)C/C=C/c1ccccc1 (centres undefined) do in these assays?
MLLE-PAM2 inh: inactive

How did CC(C)Oc1ccc(S(=O)(=O)N2CCOCC2)cc1NC(=O)C1=NN(c2ccccc2)C(=O)CC1 do in these assays?
MLLE-PAM2 inh: inactive

How did COCCN(CCOC)C(=O)COC(=O)c1cc([N+](=O)[O-])ccc1Cl do in these assays?
PERK inh: inactive; eIF4E-4G inh: inactive; eIF4H inh: inactive; MLLE-PAM2 inh: inactive; PABP polyA inh: inactive

What do the screens show for `Cc1cc(C(=O)CSc2nnc(-c3ccco3)o2)c(C)n1Cc1ccco1`?
PERK inh: inactive; eIF4E-4G inh: inactive; eIF4H inh: 65.0; MLLE-PAM2 inh: inactive; PABP polyA inh: active

What do the screens show for `O=C(c1ccc(=O)oc1)N1CCOCC1`?
PERK inh: inactive; eIF4E-4G inh: inactive; eIF4H inh: 88; MLLE-PAM2 inh: inactive; PABP polyA inh: active

Results for O=C(CCC1CCCC1)N1CCC(N2CCN(c3ccccc3)CC2)CC1 ?
PERK inh: inactive; eIF4E-4G inh: inactive; eIF4H inh: inactive; MLLE-PAM2 inh: inactive; PABP polyA inh: inactive

Results for COc1ccc(CNC(=O)c2nccnc2CO)cc1 ?
eIF4H inh: inactive; MLLE-PAM2 inh: inactive; PABP polyA inh: inactive

How did CCOC(=O)C1(CCCc2ccccc2)CCN(C(=O)CN2C(=O)CSC2=O)CC1 do in these assays?
PERK inh: inactive; eIF4E-4G inh: inactive; eIF4H inh: inactive; MLLE-PAM2 inh: inactive; PABP polyA inh: inactive

How did CCOc1cc(N2CCOCC2)c(OCC)cc1NC(=O)c1cc(S(=O)(=O)N2CCOCC2)ccc1Cl do in these assays?
MLLE-PAM2 inh: inactive

Results for O=c1[nH]c2cc3c(cc2cc1C(c1nnnn1Cc1ccccc1)N1CCCCCC1)OCCO3 (centres undefined) ?
PERK inh: inactive; eIF4E-4G inh: inactive; eIF4H inh: inactive; MLLE-PAM2 inh: inactive; PABP polyA inh: active

How did COc1ccc(CCNS(=O)(=O)c2ccc(-c3ccc(=O)[nH]n3)o2)cc1OC do in these assays?
eIF4H inh: inactive; MLLE-PAM2 inh: inactive; PABP polyA inh: inactive
